Results as given in PubChem BioAssay (NCI).
The panel holds about 79,000 compounds, 15% with a hit somewhere; the sample as a whole holds those more often. Values without a mark were called inactive. The source made the active and inactive calls. Rule as the data show it: active = growth inhibition above about 70%; inactive = the rest.

What was measured:
[1] = NCI Yeast Anticancer Drug Screen. Data for the rad52 strain (AID 147);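 also: 0% = growth of vehicle-treated control cultures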; details: S. cerevisiae rad52 mutant growth inhibition, active compounds read high
How it was run: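 Vehicle-treated cultures served as the reference for growth inhibition of compound-exposed yeast bearing a DNA repair mutation.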

[2] = NCI Yeast Anticancer Drug Screen. Data for the wt1 strain (AID 149);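 also: 0% = growth of vehicle-treated wt1 cultures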; details: S. cerevisiae wt1 strain (SPY 50644) growth inhibition, active compounds read high
How it was run: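 Growth inhibition read against vehicle controls after compound exposure of the wt1 yeast strain.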

[3] = NCI Yeast Anticancer Drug Screen. Data for the rad50EPP+ strain (AID 151);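 also: 0% = growth of vehicle-treated control cultures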; details: S. cerevisiae rad50 mutant strain, active compounds read high
How it was run: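 In this screen, rad50EPP+ yeast were exposed to compounds. Growth inhibition was scored against vehicle-treated controls.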

[4] = NCI Yeast Anticancer Drug Screen. Data for the mgt1 strain (AID 153); details: S. cerevisiae mgt1 mutant growth inhibition, active compounds read high
How it was run: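 mgt1 strain exposed; growth vs vehicle control recorded as inhibition.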

[5] = NCI Yeast Anticancer Drug Screen. Data for the rad50 strain (AID 155);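 also: 0% = growth of vehicle-only cultures of the same strain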; details: S. cerevisiae rad50 strain growth inhibition, active compounds read high
How it was run: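 Readout: growth inhibition relative to vehicle-treated cultures. Compound exposure was carried out in a genetically defined yeast strain deficient in DNA damage repair.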

[6] = NCI Yeast Anticancer Drug Screen. Data for the mec2-1 strain (AID 157); details: S. cerevisiae mec2-1 strain, active compounds read high
How it was run: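 Vehicle-treated cultures served as reference for growth inhibition of compound-exposed mec2-1 yeast.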

[7] = NCI Yeast Anticancer Drug Screen. Data for the rad14 strain (AID 159);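 also: 0% = growth of vehicle-treated control cultures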; details: S. cerevisiae rad14 strain growth inhibition, active compounds read high
How it was run: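 Growth inhibition vs vehicle controls; genetically altered yeast strain (DNA damage repair defect) treated with test compounds.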

[8] = NCI Yeast Anticancer Drug Screen. Data for the sgs1 mgt1 strain (AID 161);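 also: 0% = growth of cultures given vehicle only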; details: S. cerevisiae sgs1 mgt1 strain, active compounds read high
How it was run: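 Mutant yeast exposed to compound; growth scored against vehicle-only wells.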

[9] = NCI Yeast Anticancer Drug Screen. Data for the CLN2oe strain (AID 163);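 also: 0% = growth of vehicle-only control cultures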; details: S. cerevisiae CLN2oe strain, active compounds read high
How it was run: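 Inhibition relative to vehicle-treated yeast is reported. Cells: strain with genetic alteration in cell-cycle control, grown with compound.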

[10] = NCI Yeast Anticancer Drug Screen. Data for the cln2 rad14 strain (AID 165);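 also: 0% = growth equal to vehicle treated cultures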; details: S. cerevisiae cln2 rad14 strain, active compounds read high
How it was run: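 Each compound was tested on cln2 rad14 yeast. Inhibition of growth was calculated against vehicle-exposed controls.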

[11] = NCI Yeast Anticancer Drug Screen. Data for the bub3 strain (AID 167); details: S. cerevisiae bub3 mutant strain, active compounds read high
How it was run: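 Readout: yeast growth inhibition, expressed relative to vehicle-only wells. The test organism is a mutant strain from a panel with lesions in DNA repair or checkpoint genes.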

[12] = NCI Yeast Anticancer Drug Screen. Data for the wt2 strain (AID 169);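 also: 0% = growth of vehicle-treated yeast cultures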; details: S. cerevisiae wt2 strain growth inhibition, active compounds read high
How it was run: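 Inhibition of yeast growth was determined after compound treatment, normalised to controls receiving only vehicle.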

[13] = NCI Yeast Anticancer Drug Screen. Data for the mlh1 strain (AID 171);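 also: 0% = growth of vehicle-treated control cultures of the same strain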; details: S. cerevisiae mlh1 strain growth inhibition, active compounds read high
How it was run: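 Vehicle-normalised growth inhibition of a repair- or checkpoint-altered yeast strain following compound treatment.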

[14] = NCI Yeast Anticancer Drug Screen. Data for the sgs1 strain (AID 173);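 also: 0% = growth of vehicle-only control cultures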; details: S. cerevisiae sgs1 mutant, active compounds read high
How it was run: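 Screen format: yeast with repair or checkpoint alterations, compound exposure, growth read relative to vehicle.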

[15] = NCI Yeast Anticancer Drug Screen. Data for the rad18 strain (AID 177); details: S. cerevisiae rad18 mutant growth inhibition, active compounds read high
How it was run: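 Test articles were incubated with altered yeast defective in DNA damage repair. Results are given as inhibition of growth versus vehicle.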

[16] = at 5.0 µM (retest, dose inferred, filed as 0.5)
[17] = at 50.0 µM (retest, dose inferred, filed as 5.0)

COc1cc2c(cc1OC)[C@@H](Nc1ccc(C#N)cc1)C1COC(=O)[C@@H]1C2c1cc(OC)c(O)c(OC)c1 (stereo not given in full)
growth inhibition ([1]; at 1.2 µM): 14% | growth inhibition ([1]; at 3.7 µM): 52% | growth inhibition ([1]; at 11.0 µM): 81% (active) | growth inhibition ([1]; at 33.0 µM): 91% (active) | growth inhibition ([1]; at 100.0 µM): 93% (active) | growth inhibition ([2]; at 1.2 µM): -34% | growth inhibition ([2]; at 3.7 µM): -33% | growth inhibition ([2]; at 11.0 µM): -9% | growth inhibition ([2]; at 33.0 µM): 6% | growth inhibition ([2]; at 100.0 µM): 79% (active) | growth inhibition ([3]; at 1.2 µM): -15% | growth inhibition ([3]; at 3.7 µM): -11% | growth inhibition ([3]; at 11.0 µM): -1% | growth inhibition ([3]; at 33.0 µM): 6% | growth inhibition ([3]; at 100.0 µM): 20% | growth inhibition ([4]; at 1.2 µM): -17% | growth inhibition ([4]; at 3.7 µM): -19% | growth inhibition ([4]; at 11.0 µM): 12% | growth inhibition ([4]; at 33.0 µM): 20% | growth inhibition ([4]; at 100.0 µM): 83% (active) | growth inhibition ([5]; at 1.2 µM): 24% | growth inhibition ([5]; at 3.7 µM): 70% (active) | growth inhibition [5, 16]: 88% (active) | growth inhibition ([5]; at 11.0 µM): 90% (active) | growth inhibition ([5]; at 33.0 µM): 93% (active) | growth inhibition [5, 17]: 97% (active) | growth inhibition ([5]; at 50.0 µM): 88% (active) | growth inhibition ([5]; at 100.0 µM): 95% (active) | growth inhibition ([6]; at 1.2 µM): -22% | growth inhibition ([6]; at 3.7 µM): 5% | growth inhibition [6, 16]: 11% | growth inhibition ([6]; at 11.0 µM): 15% | growth inhibition ([6]; at 33.0 µM): 70% (active) | growth inhibition [6, 17]: 98% (active) | growth inhibition ([6]; at 50.0 µM): 91.5% (active) | growth inhibition ([6]; at 100.0 µM): 91% (active) | growth inhibition ([7]; at 1.2 µM): -12% | growth inhibition ([7]; at 3.7 µM): -8% | growth inhibition ([7]; at 11.0 µM): 0% | growth inhibition ([7]; at 33.0 µM): 22% | growth inhibition ([7]; at 100.0 µM): 81% (active) | growth inhibition [8, 16]: 17% | growth inhibition [8, 17]: 96% (active) | growth inhibition ([8]; at 50.0 µM): 88% (active) | growth inhibition ([9]; at 1.2 µM): -5% | growth inhibition ([9]; at 3.7 µM): 19% | growth inhibition ([9]; at 11.0 µM): 11% | growth inhibition ([9]; at 33.0 µM): 38% | growth inhibition ([9]; at 100.0 µM): 84% (active) | growth inhibition [10, 16]: 7% | growth inhibition [10, 17]: 91% (active) | growth inhibition ([10]; at 50.0 µM): 82% (active) | growth inhibition ([11]; at 1.2 µM): -32% | growth inhibition ([11]; at 3.7 µM): -13% | growth inhibition [11, 16]: -54% | growth inhibition ([11]; at 11.0 µM): -22% | growth inhibition ([11]; at 33.0 µM): 15% | growth inhibition [11, 17]: 95% (active) | growth inhibition ([11]; at 50.0 µM): 89.2% (active) | growth inhibition ([11]; at 100.0 µM): 78% (active) | growth inhibition ([12]; at 1.2 µM): 6% | growth inhibition ([12]; at 3.7 µM): 17% | growth inhibition ([12]; at 11.0 µM): 46% | growth inhibition ([12]; at 33.0 µM): 90% (active) | growth inhibition ([12]; at 100.0 µM): 93% (active) | growth inhibition ([13]; at 1.2 µM): -3% | growth inhibition ([13]; at 3.7 µM): 9% | growth inhibition ([13]; at 11.0 µM): 16% | growth inhibition ([13]; at 33.0 µM): 33% | growth inhibition ([13]; at 100.0 µM): 81% (active) | growth inhibition ([14]; at 1.2 µM): -20% | growth inhibition ([14]; at 3.7 µM): -14% | growth inhibition ([14]; at 11.0 µM): -2% | growth inhibition ([14]; at 33.0 µM): 39% | growth inhibition ([14]; at 100.0 µM): 85% (active) | growth inhibition ([15]; at 1.2 µM): -30% | growth inhibition ([15]; at 3.7 µM): -8% | growth inhibition ([15]; at 11.0 µM): -5% | growth inhibition ([15]; at 33.0 µM): 13% | growth inhibition ([15]; at 100.0 µM): 84% (active)
